# From PubChem BioAssay AID1159580 (chemical genetic matrix, 2015)
# Where “and” joins values, the source holds several entries; their conditions need not be identical. Identical values can stand only once. In all, about 5,500 compounds went through this assay and about 2,000 (36%) were called active. Roughly 18% stayed inconclusive and do not appear here. The list shows a part of the results. Unmarked numbers belong to inactive results. Cut-off read from the data, not from the text of the source: active = normalized growth mostly below about 0.91 (no sharp cut-off); inconclusive = no clear call, values can overlap the other calls; inactive = mostly above about 0.92.
# Assay: chemical genetic growth profiling, strain panel (AID 1159580);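 note: tested at 20 µM; growth read once vehicle control cultures reached saturation at 30 °C; 1 = growth at the plate median or of vehicle wells; lower values mean less growth of the strain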
# Details: S. cerevisiae deletion strains, growth OD
compound,measurement,setting,value
C[C@H](CCC(=O)O)[C@H]1CCC2C3C(CC[C@@]21C)[C@@]1(C)CC[C@@H](O)C[C@H]1C[C@@H]3O (stereo partly specified),normalized growth,"locus YAL013W, strain DEP1, hits give low values",0.984
same,normalized growth,"locus YAL021C, strain ccr4, hits give low values",1.02
same,normalized growth,"locus YAL026C, strain drs2, hits give low values",0.997
same,normalized growth,"locus YAL030W, strain snc1, hits give low values",0.983
same,normalized growth,"locus YBL061C, strain skt5, hits give low values",0.986
same,normalized growth,"locus YBR009C, strain hhf1, hits give low values",1.03
same,normalized growth,"locus YBR021W, strain FUR4, hits give low values",0.988
same,normalized growth,"locus YBR023C, strain chs3, hits give low values",0.987
same,normalized growth,"locus YBR171W, strain sec66, hits give low values",0.961
same,normalized growth,"locus YBR229C, strain ROT2, hits give low values",0.985
same,normalized growth,"locus YBR231C, strain swc5, hits give low values",0.996
same,normalized growth,"locus YBR279W, strain paf1, hits give low values",1
same,normalized growth,"locus YCL011C, strain gbp2, hits give low values",1.02
same,normalized growth,"locus YCL016C, strain dcc1, hits give low values",1.04
same,normalized growth,"locus YCL029C, strain bik1, hits give low values",0.963
same,normalized growth,"locus YCL069W, strain vba3, hits give low values",0.991
same,normalized growth,"locus YCR088W, strain abp1, hits give low values",0.989
same,normalized growth,"locus YDL005C, strain med2, hits give low values",0.989
same,normalized growth,"locus YDL035C, strain GPR1, hits give low values",0.992
same,normalized growth,"locus YDL040C, strain nat1, hits give low values",0.983
same,normalized growth,"locus YDL074C, strain BRE1, hits give low values",0.946
same,normalized growth,"locus YDL101C, strain DUN1, hits give low values",0.986
same,normalized growth,"locus YDL134C, strain PPH21, hits give low values",0.981
same,normalized growth,"locus YDL185W, strain tfp1, hits give low values",0.972
same,normalized growth,"locus YDL192W, strain arf1, hits give low values",0.979
same,normalized growth,"locus YDR001C, strain nth1, hits give low values",0.982
same,normalized growth,"locus YDR069C, strain doa4, hits give low values",0.954
same,normalized growth,"locus YDR101C, strain arx1, hits give low values",0.986
same,normalized growth,"locus YDR137W, strain rgp1, hits give low values",0.821 (active)
same,normalized growth,"locus YDR150W, strain NUM1, hits give low values",0.997
same,normalized growth,"locus YDR159W, strain sac3, hits give low values",1.04
same,normalized growth,"locus YDR162C, strain NBP2, hits give low values",0.989
same,normalized growth,"locus YDR195W, strain ref2",0.94
same,normalized growth,"locus YDR297W, strain sur2, hits give low values",0.989
same,normalized growth,"locus YDR318W, strain mcm21, hits give low values",0.977
same,normalized growth,"locus YDR334W, strain swr1, hits give low values",0.961
same,normalized growth,"locus YDR335W, strain msn5, hits give low values",0.981
same,normalized growth,"locus YDR388W, hits give low values",0.98
same,normalized growth,"locus YDR392W, strain spt3, hits give low values",1.1
same,normalized growth,"locus YDR502C, strain sam2, hits give low values",0.984
same,normalized growth,"locus YEL003W, strain gim4, hits give low values",0.976
same,normalized growth,"locus YEL037C, strain rad23, hits give low values",1
same,normalized growth,"locus YEL061C, strain CIN8 (second series), hits give low values",0.983
same,normalized growth,"locus YEL061C, strain CIN8, hits give low values",0.99
same,normalized growth,"locus YER015W, strain faa2, hits give low values",1.03
same,normalized growth,"locus YER016W, strain bim1, hits give low values",0.998
same,normalized growth,"locus YER110C, hits give low values",0.984
same,normalized growth,"locus YER111C, strain swi4, hits give low values",0.979
same,normalized growth,"locus YER155C, strain BEM2 (second series), hits give low values",1.02
same,normalized growth,"locus YER155C, strain BEM2, hits give low values",0.99
same,normalized growth,"locus YER167W, strain BCK2, hits give low values",0.988
same,normalized growth,"locus YFR010W, strain ubp6, hits give low values",0.969
same,normalized growth,"locus YGL078C, strain dbp3, hits give low values",0.967
same,normalized growth,"locus YGL086W, strain mad1, hits give low values",0.985
same,normalized growth,"locus YGL167C, strain pmr1, hits give low values",0.974
same,normalized growth,"locus YGL173C, strain kem1, hits give low values",0.951
same,normalized growth,"locus YGL227W, strain vid30, hits give low values",0.998
same,normalized growth,"locus YGL240W, strain doc1, hits give low values",0.982
same,normalized growth,"locus YGL248W, strain PDE1, hits give low values",0.996
same,normalized growth,"locus YGL253W, strain hxk2, hits give low values",1.02
same,normalized growth,"locus YGR078C, strain PAC10, hits give low values",0.99
same,normalized growth,"locus YGR135W, strain pre9, hits give low values",0.975
same,normalized growth,"locus YGR229C, strain SMI1, hits give low values",0.99
same,normalized growth,"locus YGR252W, strain gcn5, hits give low values",1.09
same,normalized growth,"locus YHR013C, strain ard1, hits give low values",1.03
same,normalized growth,"locus YHR027C, strain rpn1, hits give low values",1
same,normalized growth,"locus YHR030C, strain SLT2, hits give low values",1 and 0.948
same,normalized growth,"locus YHR079C, strain IRE1 (second series), hits give low values",0.974
same,normalized growth,"locus YHR079C, strain IRE1, hits give low values",0.945
same,normalized growth,"locus YHR094C, strain hxt1, hits give low values",0.982
same,normalized growth,"locus YHR129C, strain ARP1, hits give low values",1
same,normalized growth,"locus YHR142W, strain chs7, hits give low values",0.999
same,normalized growth,"locus YHR200W, strain rpn10, hits give low values",1
same,normalized growth,"locus YIL066C, strain RNR3, hits give low values",0.98
same,normalized growth,"locus YIL073C, strain SPO22, hits give low values",1.01
same,normalized growth,"locus YIL125W, strain kgd1, hits give low values",0.992
same,normalized growth,"locus YIR030C, strain dcg1, hits give low values",0.982
same,normalized growth,"locus YJL092W, strain hpr5, hits give low values",0.985
same,normalized growth,"locus YJL095W, strain BCK1 (second series), hits give low values",0.988
same,normalized growth,"locus YJL095W, strain BCK1, hits give low values",0.95 and 0.958
same,normalized growth,"locus YJL115W, strain asf1, hits give low values",0.984
same,normalized growth,"locus YJL129C, strain trk1, hits give low values",0.99
same,normalized growth,"locus YJL134W, strain LCB3, hits give low values",0.994
same,normalized growth,"locus YJL154C, strain vps35, hits give low values",0.983
same,normalized growth,"locus YJL164C, strain tpk1, hits give low values",1.04
same,normalized growth,"locus YJL166W, strain qcr8, hits give low values",0.933
same,normalized growth,"locus YJL168C, strain set2, hits give low values",0.982
same,normalized growth,"locus YJL187C, strain SWE1 (second series), hits give low values",0.975
same,normalized growth,"locus YJR043C, strain POL32, hits give low values",0.985
same,normalized growth,"locus YJR066W, strain TOR1, hits give low values",0.937
same,normalized growth,"locus YJR075W, strain HOC1, hits give low values",0.991
